{"source": "PubChem BioAssay AID1445", "about": "(SRMLSC, 2008)", "note": "Out of some 220,000 compounds screened, about 910 (0.41%) were called active. For the sample, actives were picked, then their nearest neighbours and some compounds at random. Potency and affinity values are given separately. Values without a mark were called inactive.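 Rule for the calls: active = primary inhibition above the hit cutoff, then over 50% inhibition at one or more dose response concentrations (cut at about 23% in these data, passing the limit was not always enough); inconclusive = conflicting primary data, or primary hits not chosen for dose response; inactive = low primary inhibition, or under 50% at every dose.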"}
{"target": "Aminopeptidase N (Plasmodium falciparum (isolate 3D7)) (UniProt O96935)", "sequence (O96935 whole entry, looked up)": "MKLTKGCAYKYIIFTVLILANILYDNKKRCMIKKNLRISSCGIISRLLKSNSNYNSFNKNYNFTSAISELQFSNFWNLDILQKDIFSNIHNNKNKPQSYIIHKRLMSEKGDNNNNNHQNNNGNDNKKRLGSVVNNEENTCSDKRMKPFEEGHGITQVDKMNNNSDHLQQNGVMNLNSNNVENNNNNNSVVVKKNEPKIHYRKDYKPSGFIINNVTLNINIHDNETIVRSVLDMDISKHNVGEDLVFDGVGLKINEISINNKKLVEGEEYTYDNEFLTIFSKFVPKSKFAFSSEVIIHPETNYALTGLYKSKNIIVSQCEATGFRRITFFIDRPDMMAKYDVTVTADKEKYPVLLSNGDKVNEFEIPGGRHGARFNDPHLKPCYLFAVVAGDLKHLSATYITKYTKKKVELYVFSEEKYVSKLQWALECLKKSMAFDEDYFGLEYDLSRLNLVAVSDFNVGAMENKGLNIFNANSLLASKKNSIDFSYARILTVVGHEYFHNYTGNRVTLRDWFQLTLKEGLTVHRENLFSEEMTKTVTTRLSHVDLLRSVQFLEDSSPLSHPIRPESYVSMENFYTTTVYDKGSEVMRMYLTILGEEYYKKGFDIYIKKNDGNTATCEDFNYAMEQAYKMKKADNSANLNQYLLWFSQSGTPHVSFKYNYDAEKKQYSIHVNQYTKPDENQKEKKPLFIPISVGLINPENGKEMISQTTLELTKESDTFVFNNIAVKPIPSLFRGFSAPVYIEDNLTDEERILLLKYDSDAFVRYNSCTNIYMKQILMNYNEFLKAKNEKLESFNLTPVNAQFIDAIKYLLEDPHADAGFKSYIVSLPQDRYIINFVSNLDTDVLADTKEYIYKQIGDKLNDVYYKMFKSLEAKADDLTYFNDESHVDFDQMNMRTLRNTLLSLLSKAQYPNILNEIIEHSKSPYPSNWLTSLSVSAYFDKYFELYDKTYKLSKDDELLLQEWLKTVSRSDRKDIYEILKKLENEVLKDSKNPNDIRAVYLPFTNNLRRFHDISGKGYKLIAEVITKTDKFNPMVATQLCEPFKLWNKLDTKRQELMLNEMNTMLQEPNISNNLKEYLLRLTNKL", "experiment": "malaria alanyl aminopeptidase activity blockers – biochemical, fluorogenic H-Leu-NHMec substrate, 1536-well (AID 1445);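 note: plate controls were DMSO full reaction for no effect and no enzyme background for full effect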", "conditions": "recombinant M1AAP, H-Leu-NHMec fluorogenic kinetic assay; at 30 µM, hits give high values unless noted"}
{"molecule": "Cc1c(/C=N/NC(=O)c2cc(C(C)(C)C)[nH]n2)c2ccccc2n1C", "inhibition": "4.3%"}
{"molecule": "COc1ccc(/C=N/NC(=S)Nc2ccccc2)cc1COc1ccc(Br)cc1", "inhibition": "5.9%"}
{"molecule": "CCc1n[nH]c(=S)n1/N=C/c1ccccc1OCc1ccc(Cl)cc1", "inhibition": "3.79%"}
{"molecule": "O=C(O)Cn1cc(/C=N/NC(=O)c2cc3cc(Br)ccc3o2)c2ccccc21", "inhibition": "18.5%"}
{"molecule": "O=C1CC(SC(=Nc2ccccc2)Nc2ccccc2)C(=O)N1c1ccc(Cl)c(Cl)c1", "note": "(stereo not drawn)", "inhibition": "-2.66%"}
{"molecule": "COC(=O)C1=NN(C(=O)c2ccc(Br)cc2)C(O)(C(C)(C)C)C1", "note": "(stereo not drawn)", "inhibition": "53.2%"}
{"molecule": "C/C=C/C(=O)N1CC2(CC(c3cccc(NC(=O)CC(c4ccccc4)c4ccccc4)c3)=NO2)C[C@H]1C(N)=O", "note": "(stereo partly drawn)", "inhibition": "12.4%"}
{"molecule": "CCCn1c(=N)c(C(=O)NCC2CCCO2)cc2c(=O)n3cccc(C)c3nc21", "note": "(stereo not drawn)", "inhibition": "7.23%"}
{"molecule": "CC(=O)Nc1ccc(-c2csc(N/N=C(/C)c3ccccc3)n2)cc1", "inhibition": "11.9%"}
{"molecule": "O=C(NCCCn1ccnc1)/C(=C\\c1cccs1)NC(=O)c1ccco1", "inhibition": "2.24%"}
{"molecule": "COCCNc1oc(-c2ccc(C)cc2)nc1C#N", "inhibition": "19.1%"}
{"molecule": "CCCc1cc(=O)oc2c(C)c(O)c(CN3CCCCC3)cc12", "inhibition": "-4.01%"}
{"molecule": "Cc1cc2cc(C(c3nnnn3Cc3ccco3)N3CCc4ccccc43)c(=O)[nH]c2cc1C", "note": "(stereo not drawn)", "inhibition": "21.9%"}
{"molecule": "O=c1[nH]c2cc3c(cc2cc1CN(Cc1cccnc1)Cc1nnnn1Cc1ccco1)OCCO3", "inhibition": "26.5% (active)"}
{"molecule": "COC(=O)C1=C(C)NC(C)=C(C(=O)OC)C1c1ccc(-c2cccc([N+](=O)[O-])c2)o1", "inhibition": "7.62%"}
{"molecule": "Nc1nc(CSc2ncccn2)nc(Nc2ccccc2)n1", "inhibition": "-3.84%"}
{"molecule": "CCN(CC)S(=O)(=O)c1cccc(C(=O)Nc2cccnc2)c1", "inhibition": "-0.19%"}
{"molecule": "O=C(COC(=O)CCOc1ccccc1)NCc1ccco1", "inhibition": "12.3%"}
{"molecule": "CCNC(=S)NNC(=O)c1ccncc1", "inhibition": "0.26%"}
{"molecule": "COc1cccc(Cn2nnc(C(=O)Nc3cc(C)ccc3OC)c2N)c1", "inhibition": "7.36%"}
{"molecule": "COC(=O)N/N=C(\\C)c1ccc(-n2ccnc2)cc1", "inhibition": "-0.5%"}
{"molecule": "COc1cc(C(=O)NCc2cn3ccccc3n2)cc(OC)c1OC", "inhibition": "9.74%"}
{"molecule": "Cc1cccc(NC(=O)N(Cc2cc3cc(C)cc(C)c3[nH]c2=O)CC2COCCO2)c1", "note": "(stereo not drawn)", "inhibition": "2.91%"}
{"molecule": "CC(NCC1(N2CCOCC2)CCCCC1)C(=O)Nc1ccc(Cl)cc1Cl", "note": "(stereo not drawn)", "inhibition": "-2.83%"}
{"molecule": "CCCOC(=O)Nc1nc2ccccc2o1", "inhibition": "-8.89%"}
{"molecule": "CCN1C(=O)C2(C(C(=O)c3cc4ccccc4o3)=C(O)C(=O)N2CCCN2CCOCC2)c2ccccc21", "note": "(stereo not drawn)", "inhibition": "2.91%"}
{"molecule": "CCOc1ccccc1-n1c(COc2ccccc2)nnc1SCC(N)=O", "inhibition": "6.25%"}
{"molecule": "Nc1nnc(CC(=O)N/N=C/c2ccc([N+](=O)[O-])cc2)s1", "inhibition": "9.02%"}
{"molecule": "COc1cc(/C=C2\\SC(c3ccc(C)cc3)=NC2=O)cc(OC)c1O", "inhibition": "19.7%"}
{"molecule": "Cc1ccc(S(=O)(=O)c2c(N)n(Cc3ccco3)c3nc4ccccc4nc23)cc1", "inhibition": "24.7% (active)"}
{"molecule": "COC(=O)c1cc(O)c(O)c(O)c1", "inhibition": "6.36%"}
{"molecule": "O=C(Nn1c(C2CC2)nc2ccccc2c1=O)c1ccco1", "inhibition": "81.6% (active)"}
{"molecule": "CCN(CC)S(=O)(=O)c1ccc(NC(=O)CC(NC(C)=O)c2ccccc2)cc1", "note": "(stereo not drawn)", "inhibition": "-1.24%"}
{"molecule": "S=c1[nH]nc(-c2cccnc2)n1/N=C/C=C/c1ccccc1", "inhibition": "10.4%"}
{"molecule": "O=C(NCc1ccccc1)c1onc(CSc2ccccn2)c1C(=O)NCc1ccccc1", "inhibition": "4.51%"}
{"molecule": "O=C(Nc1ccc(-n2ccnc2P(=O)(O)c2ccccc2)cc1)c1ccccc1Cl", "inhibition": "75.1% (active)"}
{"molecule": "O=C(Cc1c(Cl)cccc1Cl)NCCc1ccc(Cl)cc1", "inhibition": "13.8%"}
{"molecule": "Cc1c(O)ccc2c3c(c(=O)oc12)CCCC3", "inhibition": "20.9%"}
{"molecule": "COc1cc(/C=C/C(=O)NCCn2c(C)cc3ccccc32)cc(OC)c1OC", "inhibition": "8.36%"}
{"molecule": "CCOC(=O)Cc1cc(=O)n2[nH]c(-c3ccc(Cl)cc3)cc2n1", "inhibition": "7.9%"}
{"molecule": "Cc1cc2c(cc1C)NC(c1ccccn1)C1=C(CC(C)(C)CC1=O)N2", "note": "(stereo not drawn)", "inhibition": "23.3% (active)"}
{"molecule": "CCCCOc1ccc(C(=O)O)cc1", "inhibition": "9.1%"}
{"molecule": "COc1ccc(CNC(=O)c2csc(Cc3ccccc3)n2)cc1", "inhibition": "2.78%"}
{"molecule": "CCn1c(SCC(=O)Nc2ccccc2C)nc2nc3c(cc2c1=O)COC(C)(C)C3", "inhibition": "13.2%"}
{"molecule": "NC(=O)Cn1nc([N+](=O)[O-])nc1Oc1ccccc1C(=O)N1CCOCC1", "inhibition": "3.73%"}
{"molecule": "CCN(CC)c1ccc2c(C)c(CN3CCOCC3)c(=O)oc2c1", "inhibition": "7.04%"}
{"molecule": "CCN(CC)C(=O)c1sc2nc(-c3cccs3)cc(-c3cccs3)c2c1N", "inhibition": "7.47%"}
{"molecule": "O=C(Nc1ccccc1[N+](=O)[O-])c1cc2ccccc2nc1Cl", "inhibition": "0.38%"}
{"molecule": "CCOc1ccc(/C=C2\\SC(=S)N(Nc3ccccc3)C2=O)cc1OC", "inhibition": "1.22%"}
{"molecule": "Nc1ccc(-c2nc3cc(N)ccc3s2)cc1", "inhibition": "13%"}
{"molecule": "CCOc1ccccc1NC(=S)N1CCCc2ccccc21", "inhibition": "2.13%"}
{"molecule": "CC1(C)Nc2ccccc2C(=O)N1NC(=O)c1ccccc1", "inhibition": "22.7%"}
{"molecule": "C=CCOc1ccc(/C=C2\\SC(=S)N(N3CCOCC3)C2=O)cc1", "inhibition": "-2.77%"}
{"molecule": "COc1cc2c(cc1OC)CN(C(=O)CSc1n[nH]c(N)n1)CC2", "inhibition": "0.58%"}
{"molecule": "O=c1cc(-c2ccccc2)c2ccc(O)c(CN3CCCCC3)c2o1", "inhibition": "11.4%"}
{"molecule": "COC(=O)CSC1=C(C#N)C(c2ccc(C(C)C)cc2)CC(=O)N1", "note": "(stereo not drawn)", "inhibition": "23.7% (active)"}
{"molecule": "O=C(NCc1cccs1)C1CCN(S(=O)(=O)c2cccc3nsnc23)CC1", "inhibition": "6.27%"}
{"molecule": "Cc1ccc(S(=O)(=O)N2C(=O)/C(=C3\\SC(=S)NC3=O)c3ccccc32)cc1", "inhibition": "16.8%"}
{"molecule": "Cc1cccc(-c2c3c(=O)n(C)c(=O)n(C)c3cn2C(C)(C)C)c1", "inhibition": "7.14%"}
{"molecule": "Cn1c(=O)n(-c2cccc(Cl)c2)c(=O)n1C", "inhibition": "4.63%"}
{"molecule": "O=C(Cc1ccccc1)Nn1c(-c2ccccc2)nc2ccccc2c1=O", "inhibition": "3.49%"}
{"molecule": "N#CC(C#N)=C1C=CC=CN1/C(=C\\c1ccco1)C(=O)c1ccc(-c2ccccc2)cc1", "inhibition": "18.3%"}
{"molecule": "O=C(O)CC/C(=C\\c1cccc(NC(=O)c2ccccc2Cl)c1)c1nc2ccccc2s1", "inhibition": "18%"}
{"molecule": "O=C(COc1ccccc1)NNC(=O)COc1ccc([N+](=O)[O-])cc1", "inhibition": "0.69%"}
{"molecule": "CC1(C)CC(=O)c2c(oc3ccc(NS(=O)(=O)c4cccc5cccnc45)cc23)C1", "inhibition": "3.99%"}
{"molecule": "CC(C)NC(=O)c1sc2nc(-c3cccs3)cc(-c3cccs3)c2c1N", "inhibition": "24.2% (active)"}
{"molecule": "COc1cc(/C=C/C(=O)O)cc(S(=O)(=O)Nc2ccc(F)cc2)c1OC", "inhibition": "5.47%"}
{"molecule": "O=S(=O)(Nc1nc2ccccc2nc1Nc1ccc2c(c1)OCCO2)c1cccs1", "inhibition": "47.2% (active)"}
{"molecule": "S=C(Nc1ccc(Br)cc1)N1CCn2cccc2C1c1cccnc1", "note": "(stereo not drawn)", "inhibition": "10.1%"}
{"molecule": "Nc1nc(NC(=O)c2ccccc2Cl)nn1-c1ccccc1", "inhibition": "-0.99%"}
{"molecule": "CCOCCn1cnc2sc(C(=O)NCC(=O)OCC)c(C)c2c1=O", "inhibition": "1.07%"}
{"molecule": "NS(=O)(=O)c1ccc(CCNC(=O)CSc2nc3ccsc3c(=O)n2CC(=O)O)cc1", "inhibition": "2.18%"}
{"molecule": "Cc1nnc2ccc(N3CCOCC3)nn12", "inhibition": "0.92%"}
{"molecule": "O=S(=O)(Nc1cccc(S(=O)(=O)N2CCCCCC2)c1)c1ccccc1", "inhibition": "-2%"}
{"molecule": "O=C(NCc1ccccc1)C1CCCN(S(=O)(=O)c2cccc3nonc23)C1", "note": "(stereo not drawn)", "inhibition": "34.1%"}
{"molecule": "Cc1[nH]nc2c1C(c1ccc(-c3ccccc3C#N)o1)C(C#N)=C(N)O2", "note": "(stereo not drawn)", "inhibition": "23.4% (active)"}
{"molecule": "Cc1ccc(-c2nc3ccccc3c(=O)n2NC(=O)c2cccs2)cc1", "inhibition": "5.47%"}
{"molecule": "NC(=O)c1cc2c3ccccc3ccn2c1-c1ccccc1", "inhibition": "0.96%"}
{"molecule": "CCCCc1nc(NCCNC(=O)c2ccccc2)c(C#N)c2c1CSC(C)(C)C2", "inhibition": "24.4% (active)"}
{"molecule": "CN1CCN(CC(=O)NC2CCCCC2)CC1", "inhibition": "-3.84%"}
{"molecule": "O=C(NN1C(=O)c2ccccc2NC1c1ccco1)c1ccc(Br)cc1", "note": "(stereo not drawn)", "inhibition": "5.55%"}
{"molecule": "CCOc1cc(/C=C(/C#N)c2ccc(F)cc2)ccc1OCc1ccc(C(=O)O)o1", "inhibition": "17.8%"}
{"molecule": "O=C(Cn1nnc2ccccc2c1=O)NCC1CCC(C(=O)O)CC1", "note": "(stereo not drawn)", "inhibition": "0.69%"}
{"molecule": "COc1ccc(/C=C/C(=O)NCC2COc3ccccc3O2)c(OC)c1", "note": "(stereo not drawn)", "inhibition": "6.8%"}
{"molecule": "COc1ccc(-c2nn(-c3ccccc3)cc2CNCCN2CCOC2=O)c(F)c1", "inhibition": "-5.99%"}
{"molecule": "Cc1ccc(-c2c(C#N)c(N)n3c(nc4ccccc43)c2C#N)cc1", "inhibition": "25.5% (active)"}
{"molecule": "CCOC(=O)c1sc2nc3c(SCCC#N)cc(C(=O)c4cc(F)ccc4O)cn3c(=O)c2c1C", "inhibition": "2.71%"}
{"molecule": "O=C(c1cccc([N+](=O)[O-])c1)N1CCN(Cc2ccc3c(c2)OCO3)CC1", "inhibition": "0.06%"}
{"molecule": "Oc1c(Cl)cc(Cl)cc1C=Nc1ccc(Br)cc1", "inhibition": "12.1%"}
{"molecule": "CCC1(CC)Cc2ccccc2C(=O)N1", "inhibition": "2.59%"}
{"molecule": "O=C(COC(=O)Cc1ccc(S(=O)(=O)N2CCOCC2)s1)NCCc1ccccc1", "inhibition": "5.27%"}
{"molecule": "Cc1ccsc1C1NC(=O)c2c(sc3c2CCN(C)C3)N1", "note": "(stereo not drawn)", "inhibition": "25.9% (active)"}
{"molecule": "Cc1c(NC(=O)CSc2nncc3ccccc23)c(=O)n(-c2ccccc2)n1C", "inhibition": "3.35%"}
